KDM5B inhibitor – KDM5B demethylase inhibition; Q9UGL1; KDM5B demethylase, FDH-coupled NADH fluorescence (FDH is formaldehyde dehydrogenase); Potency, µM (titrated, usually from 57.7 µM), actives largely listed as inhibitors; actives 2.6% (n = 220,000); AID 1347165; active = well fitted inhibition curve with a large enough effect; also: nearly all actives have a fitted effect of over 70% in size
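Here, H3K4me3 peptide (12.5 µM in substrate mix) is demethylated by KDM5BΔAP, 200 nM final, after 10 min compound exposure. Formaldehyde product is coupled through FDH (0.25 U/mL in mix) to NADH fluorescence; 30-min ΔRFU feeds dose-response curves.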
Large screens that a line does not name were inactive. This excerpt belongs to a sample that is enriched for hits.

CCCCSc1nnc(NC(=O)c2cc(=O)c3ccccc3o2)s1	none
Cc1ccc(N2CCN(C(=O)CCc3ccnc(N4CCOCC4)c3)CC2)cc1	none
COc1ccc(Cc2nc3nccc(-c4ccco4)n3n2)cc1	none
O=C(O)C1(Cc2ccccc2F)CCCN(c2ncccn2)C1 (centres undefined)	none
COC(=O)CNC(=O)c1nc(-c2ccccc2OC)c2cnccn12	KDM5B inhibitor 100µM
CC1(CCCCN2CCOCC2)COc2ccc(C(=O)NCc3ccccc3)cc2N1 (centres undefined)	KDM5B inhibitor 40µM
COC(=O)[C@@H]1Cc2c([nH]c3ccccc23)[C@H]2C[C@H](NCCc3cnc[nH]3)C[C@@H](c3ccccc3F)N21	none
Cc1cccc(C(=O)NCCc2c[nH]c3ccccc23)c1C	none
COc1ccc(-c2ccc3c(c2)C(=O)N2CCN(C(=O)COc4ccccc4)C[C@@H]2C(=O)N3)cc1	KDM5B inhibitor 28.2µM
O=C1CCN(C(=O)C2(c3ccccc3)CC2)CCCC(C(=O)NCc2ccccc2)CCN1 (centres undefined)	none
Cc1ccc2[nH]c(=O)c(CCC(=O)N(C)Cc3cn(C)nc3C)cc2c1	KDM5B inhibitor 31.6µM
O=C(c1ccc(C(F)(F)F)s1)N1CCc2c(nc(-c3ccccc3)[nH]c2=O)C1	none
O=C(CCc1ncc(-c2ccc(Cl)cc2)o1)N1CCCC(O)C1 (centres undefined)	none
COCCNc1oc(-c2ccco2)nc1S(=O)(=O)c1ccc2c(c1)OCCO2	none
O=C(NC1CCCC1)C1Cn2cccc2C(=O)N1Cc1cccnc1 (centres undefined)	none
O=c1[nH]c2ccc(-c3csc(Nc4ccc(F)cc4)n3)cc2o1	none
Brc1ccccc1-c1nnc(CN2CCc3ccccc3C2)o1	none
O=C(Cc1c[nH]c2ncc(-c3cccnc3)cc12)Nc1ccc(F)cc1	none
Cc1cc2nc(COC(=O)c3cccc(NC(=O)c4cccc(Cl)c4)c3C)cc(=O)n2o1	none
CN(C)C[C@@H]1CN(C2CCOCC2)C[C@H]1NC(=O)c1ccccc1C(F)(F)F	none
O=C(Nc1ccc(Oc2ccccc2)cc1)O[C@@H]1CO[C@H]2[C@@H]1OC[C@@H]2NC(=S)Nc1cccc2ccccc12	KDM5B inhibitor 32µM
Cc1cccc(OCCc2noc(C3CCN(C(=O)C4CCCC4)C3)n2)c1 (centres undefined)	none
COC(=O)c1cc2oc(C)cc2n1Cc1ccccc1	none
O=C(NC1CCN(C(=O)N2CC3CC(C2)[C@H]2CCCC(=O)N2C3)CC1)c1ccccc1 (some centres undefined)	none
Cc1cccnc1NCCNC(=O)c1cc(S(N)(=O)=O)ccc1F	none
CC1(C)CNC(=O)c2nc(CCSCc3ccco3)[nH]c2C1	none
O[C@@H]1C[C@@H](c2nnc3n2CCN(Cc2cccc4[nH]ccc24)C3)N(Cc2ccccc2)C1	KDM5B inhibitor 25µM
O=C(O)c1cc(Cl)cc(Cl)c1I	none
Cc1ccnc(NC(=O)CCC(=O)N(CC(=O)NCc2ccccc2)Cc2ccc(F)cc2)c1	none
CNC(=O)c1cccc(-c2cnc3[nH]cc(CC(=O)N(C)C)c3c2)c1	none
O=C(Cc1ccc(OC(F)(F)F)cc1)N1CCC([C@@H]2CNC[C@H]2CO)CC1	none
COc1cccc(C(=O)N[C@@H]2CN(Cc3cccnc3)C[C@H]2CN(C)C)c1C	none
O=C1Nc2ccc(-c3ccccc3)cc2C(=O)N2CCN(C(=O)c3cccc(F)c3)C[C@H]12	KDM5B inhibitor 28.2µM
O=C(NC1CCCC1)N1CCc2nnc(C3CC3)n2CC1	none
O=C(CCc1ncc(-c2c(F)cccc2F)o1)NCCCN1CCOCC1	none
COC(=O)CNC(=O)N1c2ccccc2CC1c1nc(C(C)C)no1 (centres undefined)	none
COc1cccc(CN2Cc3nc(-c4cn[nH]c4)ccc3OCC2=O)c1	none
Cc1ccc(-c2noc([C@@H]3Cc4nc[nH]c4CN3Cc3ccc(N(C)C)cc3)n2)cc1	none
Cc1nc(-c2cccc(Cl)c2)n(Cc2cc(=O)n3ccccc3n2)c(=O)c1CCO	KDM5B inhibitor 32µM
Cc1ccc(NC(=O)NCc2nc(-c3cccc(Cl)c3)oc2C)cc1	none
Cc1ccc(-c2ccc3nnc(CNC(=O)c4ccccc4)n3n2)cc1C	KDM5B inhibitor 28µM
CCc1ccccc1NCC(=O)Nc1sc2c(c1C#N)CCCCC2	none
Cc1ccc(-c2nnc([C@H]3CCN(C(=O)Nc4ccc(F)cc4)C3)o2)cc1	none
COc1cccc(/C=C/C(=O)c2ccc(OC(F)F)cc2OC(F)F)c1OC	none
CCN(CC)S(=O)(=O)c1cc(C(=O)OCc2csc(-c3ccccc3)n2)ccc1Cl	none
Cc1nn(C)cc1CN(C)C(=O)CCn1nc(C(F)(F)F)c(Br)c1C	none
O=C(COC(=O)c1cccc([N+](=O)[O-])c1C(=O)OCC(=O)c1ccc(Br)cc1)c1ccc(Br)cc1	none
Cc1ccc(NC(=O)N2CCCCCCNC(=O)CC2c2ccccc2)cc1C (centres undefined)	none
O=C(C1CCCCC1)N1Cc2[nH]cnc2C[C@H]1c1nc(-c2ccc3ccccc3c2)no1	KDM5B inhibitor 31.6µM
COc1ccc(-c2noc(-c3ccc(N4CCOCC4)c([N+](=O)[O-])c3)n2)cc1	none
CCCCCCNC(=O)Cc1csc2nc(C)c(-c3cc(C)n(-c4ccccc4OC)n3)c(=O)n12	KDM5B inhibitor 28µM
CN(C(=O)COc1ccc2c(=O)c(Oc3ccccc3)coc2c1)c1ccccc1	none
CC(C)c1noc(-c2ccc(OCC(=O)NCc3cc(F)cc(F)c3)cc2)n1	none
O=C(O)c1cccc(C(=O)N2C[C@@H]3C[C@H](C2)c2ccc(NC(=O)c4ccco4)c(=O)n2C3)c1	none
Cc1ccc(-c2cnc(CCC(=O)N(C)C(C)c3ccc(S(N)(=O)=O)cc3)o2)cc1 (centres undefined)	none
CC(C)(C)n1nnnc1SCc1coc(-c2ccccc2)n1	none
COc1ccccc1-c1nc2nccc(-c3cc(OC)c(OC)c(OC)c3)n2n1	KDM5B inhibitor 25µM
COC(=O)CNC(=O)Cn1cc(C(C)=O)c2ccccc21	none
O=C(NCc1ccc(F)cc1)c1cc(-c2ccncc2)nc2ccccc12	none
C=CCOc1cc(C)c2c(c1C)[C@H](O)C([C@H](C)C(=O)NCCOC)CC2 (some centres undefined)	none
O=C(NCc1ccccc1F)c1ccc2c(c1)CN(Cc1cccnc1)CCO2	none
Cc1ccc(-c2ccnc3c2c(=O)[nH]c(=O)n3CCc2ccccc2)cc1	none
Cc1cccc(N2CCN(C(=O)CCn3ccn4nc5c(c4c3=O)CCCC5)CC2)c1	none
CCOc1ccc(/C=C2/NC(=O)NC2=O)cc1I	none
CCCCCn1nc(C(=O)NCc2ccco2)c2ccccc2c1=O	none
CCCCNC(=O)c1cc2c(=O)n3cccc(C)c3nc2s1	none
Cc1ccc(-c2noc([C@@H]3Cc4nc[nH]c4CN3C(=O)c3ccc(F)cc3)n2)cc1	none
COc1ccc(-c2ccccc2NC(=O)C2CCCN(Cc3ccccc3O)C2)cc1 (centres undefined)	none
C=CCN1CCN(C(=O)CCC[C@@H]2[C@H]3CCCN4CCC[C@@H](CN2C(=O)c2ccccc2)[C@@H]34)CC1	none
COc1ccc(-c2[nH]c3c(c2-c2c(-n4cccc4)n(C)c(=O)[nH]c2=O)c(=O)[nH]c(=O)n3C)cc1OC	none
COCc1nc2nc(-c3ccccc3)c(-c3cccc(NC(C)=O)c3)cc2n1C	none
COc1ccc(-c2cnc(NC(=O)Cc3ccccc3)c3c2CCO3)cn1	none
COc1ccc(-c2c(C)nn3c(-c4ccccc4)cc(C)nc23)cc1OC	none
Cn1ncc2c(C(=O)NCC3CC3)cc(-c3cccnc3)nc21	KDM5B inhibitor 100µM
COc1cccc(CN2Cc3nc(-c4cnn(C)c4)ccc3OCC2=O)c1	none
CSc1ncc(Cl)c(C(=O)Nc2ccc(C)c(C)c2)n1	none
Cc1cc(NC(=O)C(C)C)cc(-c2nc3ccccc3o2)c1O	none
CC1C=CC(C)N1c1ncnc2c1CN(C1CCNC1)C(=O)CN2C (centres undefined)	KDM5B inhibitor 89.1µM
COc1cc(Cl)ccc1-c1cccc(COc2cnc3c(ccn3CC(=O)O)c2)c1	KDM5B inhibitor 35.5µM
